Hits are enriched below; roughly 10% of the tested compounds scored in any of these assays.
Luc counter – counter-screen: inhibitors of Kinase-Glo firefly luciferase. Kinase-Glo luciferase, ATP luminescence, 8 min. Potency, µM (top dose mostly 38.3 µM), most hits filed as inhibitors. 0.28% of 200,000 active; active means well fitted inhibition curve with a large enough effect; inconclusive means small, poorly fitted or top-dose-only effect; further: nearly all actives have a fitted effect of over 60% in size
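Inhibition of Kinase-Glo luciferase light generation was assessed at 10 uM ATP in pH 7.2 imidazole buffer, with luminescence measured after eight minutes at ambient temperature.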
ALDH1A1 block – blocks purified human ALDH1A1 activity | P00352 | Purified ALDH1A1, NADH fluorescence, propionaldehyde substrate | Potency, µM (highest dose often 75.3 µM), actives largely listed as inhibitors | 7.3% of 220,000 active | AID 1030
Target sequence (P00352 whole entry, looked up): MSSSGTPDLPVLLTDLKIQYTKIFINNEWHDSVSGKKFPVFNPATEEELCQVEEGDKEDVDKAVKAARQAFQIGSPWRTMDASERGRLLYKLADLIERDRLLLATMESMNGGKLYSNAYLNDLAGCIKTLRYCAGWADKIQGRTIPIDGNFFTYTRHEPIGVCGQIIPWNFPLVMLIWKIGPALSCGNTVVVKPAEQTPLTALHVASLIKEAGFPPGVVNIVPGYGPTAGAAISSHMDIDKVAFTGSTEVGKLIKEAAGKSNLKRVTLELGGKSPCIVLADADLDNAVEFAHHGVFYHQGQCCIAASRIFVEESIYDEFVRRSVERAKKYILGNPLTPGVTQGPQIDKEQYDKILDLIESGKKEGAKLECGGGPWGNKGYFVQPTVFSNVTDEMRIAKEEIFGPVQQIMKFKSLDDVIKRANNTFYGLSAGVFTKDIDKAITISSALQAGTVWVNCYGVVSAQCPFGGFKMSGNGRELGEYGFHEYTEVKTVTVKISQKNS
HPGD block – inhibitors of human 15-hydroxyprostaglandin dehydrogenase (HPGD) | P15428 | purified HPGD, NADH fluorescence kinetic, PGE2 substrate | Potency, µM, actives largely listed as inhibitors | 4.3% of 150,000 active
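NADH formation kinetics: reaction with 30 uM PGE2 and 1 mM NAD+ (final), 20 nM enzyme, Tris-HCl pH 8 with Tween 20, after 15 min compound preincubation at room temperature. Fluorescence change, last versus first of five reads.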
LMNA splice mod – LMNA splicing modulation. HeLa LMNA splicing GFP/RFP minigene ratio, 48 h. Potency, µM (highest dose often 46.1 µM), usual class: inhibitors. 0.01% of 200,000 active; active means well fitted inhibition curve with a large enough effect in the signal ratio, with a control signal flat, not every such curve was filed as active; inconclusive means small, poorly fitted or top-dose-only effect, or effect the other way, or a change in a side signal; the % refers to the signal ratio
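Read-out is the ratio of GFP to DsRed2 object intensity, acquired by 488 nm laser-scanning cytometry on HeLa lamin A-EGFP minigene reporter cells. Compound incubation 48 hrs at 37 °C in Opti-MEM with 2% FBS; DMSO 0.5% final.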
PNC inhibitor – inhibitors of perinucleolar compartment assembly; PC3M PTB-GFP, PNC prevalence imaging, 16 h; hits give low values; activity change (PNC), negative = inhibition, % at 10 µM; 3.1% of 140,000 active;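 active means readout at or below -70, meaning at least 70% loss of cells showing the perinucleolar compartment, a nuclear body marking cancer cells; inconclusive means readout between -30 and a set limit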
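Read-out is percentage of cells bearing a perinucleolar compartment, from automated 20x imaging of fixed, Hoechst-stained PC3M PTB-GFP cells. Cells were seeded 4 h, then exposed 16 h to compound (23 nl of library stock) in duplicate plates.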
IMPase cell inh – membrane-permeable compound that blocks inositol monophosphatase; inhibition (IP1 accumulation), % at 46.1 µM; CHO-M1 cells, IP1 accumulation, HTRF TR-FRET ratio; 120,000 tested, under 10 active; active means well fitted curve in the direction sought with a large enough effect in the signal ratio, not every such curve was filed as active; inconclusive means small, poorly fitted or top-dose-only effect, or a change in a side signal; inactive means no such curve, though single readings can be large or run the other way; the % refers to the signal ratio;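 further: cells stimulated with carbachol in lithium chloride buffer; higher means more IMPase inhibition seen as more IP1 and lower FRET ratio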
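CHO-M1, 2000 cells/well, cultured 16–30 h; cpd up to 46 uM; carbachol (50 uM solution, stimulation buffer w/ 50 mM LiCl, pH 7.4), 30 min 37C; IP-One TR-FRET, 10 min RT; Ex 320/Em 665, 620; Hill-fit AC50.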
Large screens that a line does not name were inactive. Unless noted, the call rests on the fitted dose curve; in most records, active means well fitted inhibition curve with a large enough effect (not every such curve was filed as active); inconclusive means small, poorly fitted or top-dose-only effect, or another doubt; inactive means no such curve, though single readings can be large or run the other way.

O=S(=O)(c1cccs1)N1CCCc2cccc(O)c21	ALDH1A1 block inconclusive, HPGD block 13µM, PNC inhibitor inconclusive
COc1ccccc1/C=C1\S/C(=N/NC(=O)c2cccc(Br)c2)NC1=O	HPGD block 11.2µM, LMNA splice mod inconclusive, PNC inhibitor inconclusive
O=S(=O)(NCC1CCN(S(=O)(=O)c2ccccc2)CC1)c1ccccc1	ALDH1A1 block 1.58µM
Cc1cccn2c(/C=N/OCc3ccc(F)cc3)c(-c3ccc(Cl)cc3)nc12	HPGD block inconclusive, PNC inhibitor -109
Cc1ccnc(NS(=O)(=O)c2ccc(N=[N+]=[N-])cc2)n1	none (no result: LMNA splice mod, PNC inhibitor, IMPase cell inh)
Cc1cc(SCC(=O)NCCC2=CCCCC2)nc2ccccc12	HPGD block 25.1µM (no result: IMPase cell inh)
CCOc1ccc(CNS(=O)(=O)c2c(C(=O)N3CCCCCC3)c(C)n(C)c2C)cc1OC	none (no result: Luc counter, ALDH1A1 block, HPGD block, PNC inhibitor, IMPase cell inh)
CCOC(=O)CCN1C(=O)[C@H]2[C@H]3[C@H](O)[C@H](O)C/C(=N/OC/C=C(\C)CCC=C(C)C)[C@@H]3CC[C@@H]2C1=O	none (no result: Luc counter, HPGD block, LMNA splice mod, PNC inhibitor, IMPase cell inh)
Cc1ccc(S(=O)(=O)N2CCN(C(=O)/C=C/c3ccco3)CC2)cc1	ALDH1A1 block 22µM
CC(C)c1c(O)nc(SCCN(C)C)[nH]c1=O	PNC inhibitor -86.9
CC(=O)c1cc(-c2ccccc2)n(CC(=O)Nc2ccc(C)cc2C)c1C	none (no result: Luc counter, ALDH1A1 block, HPGD block, PNC inhibitor, IMPase cell inh)
C/C(Cl)=C\Cn1c(Nc2ccc(C)cc2)nc2c1c(=O)n(C)c(=O)n2C	ALDH1A1 block inconclusive, PNC inhibitor -95
CCOc1cccc(=O)c2c(C)n(CC(=O)c3ccccc3)c(C)c12	ALDH1A1 block 8.9µM (no result: HPGD block, LMNA splice mod, PNC inhibitor, IMPase cell inh)
Cc1cc(NC(=O)CSc2ncnc3sccc23)no1	none (no result: HPGD block, PNC inhibitor, IMPase cell inh)
O=C(c1ccccc1)c1cnc2ccc(Cl)cc2c1N1CCOCC1	none (no result: HPGD block, LMNA splice mod, PNC inhibitor, IMPase cell inh)
CCCCCCCCCCCCCCCC(=O)NCCO	none (no result: PNC inhibitor)
Cc1ccc(-c2nnc(Nc3ccc(Br)cc3)c3ccccc23)cc1S(=O)(=O)N1CCCCC1	none (no result: Luc counter, ALDH1A1 block, HPGD block, LMNA splice mod, PNC inhibitor)
O=C1NC(=O)/C(=C\c2ccc(Oc3ccc([N+](=O)[O-])cn3)cc2)S1	ALDH1A1 block inconclusive, HPGD block 13µM, LMNA splice mod inconclusive
COc1ccccc1-c1cncnc1NCCN1CCOCC1	LMNA splice mod inconclusive (no result: PNC inhibitor, IMPase cell inh)
Nc1nc2ncc(=O)[nH]c2c(=O)[nH]1	ALDH1A1 block inconclusive, HPGD block inconclusive (no result: PNC inhibitor, IMPase cell inh)
CCCCC(=O)Nc1sc(C(=O)N(CC)CC)c(C)c1C(=O)OC	ALDH1A1 block 8.9µM, HPGD block 2.5µM, PNC inhibitor -100
O=C(CCSCc1ccccc1Cl)NC1CCCC1	HPGD block 11µM
Cc1nnc(N/N=C\c2ccc(-c3ccccc3[N+](=O)[O-])o2)n1N	ALDH1A1 block 20µM (no result: IMPase cell inh)
O=Cc1ccc(-c2ccccc2C(=O)O)o1	LMNA splice mod inconclusive (no result: HPGD block, PNC inhibitor, IMPase cell inh)
O=C(COc1cccc(Cl)c1)N/N=C\c1cc2ccccc2nc1Cl	ALDH1A1 block inconclusive, HPGD block inconclusive (no result: IMPase cell inh)
O=C1c2oc3ccccc3c(=O)c2C(c2cccnc2)N1Cc1ccco1 (stereo not given)	ALDH1A1 block 14.1µM
Clc1ccc(OCc2nnc(-c3ccccc3Br)o2)cc1	none
COCCCNC(=O)c1cc2n(n1)CCCN(Cc1ccc(C)cc1)C2=O	none (no result: Luc counter, ALDH1A1 block, HPGD block, PNC inhibitor, IMPase cell inh)
CCOC(=O)N1CCC(n2c(SCC(=O)NCCC3=CCCCC3)nc3ccccc3c2=O)CC1	ALDH1A1 block 12.6µM, LMNA splice mod inconclusive
CCc1c(C(=O)Nc2cc(C)ccc2OC)[nH]c(C)c1C(C)=O	PNC inhibitor -94
CC(C)COC(=O)n1ccc(C(=O)N2CCCCC2)n1	HPGD block 10µM
CCOC(=O)c1scc(-c2ccc(C)cc2)c1S(=O)(=O)N1CCN(c2ccccc2F)CC1	none (no result: Luc counter, ALDH1A1 block, HPGD block, PNC inhibitor, IMPase cell inh)
CCOc1ccc(-c2csc(Cn3c(CN4CCN(C)CC4)nc4ccccc4c3=O)n2)cc1	ALDH1A1 block 14µM (no result: Luc counter, HPGD block)
Cc1cc([N+](=O)[O-])cc(C)c1OCC(=O)N/N=C/c1ccc(OC(=O)c2ccccc2)cc1	PNC inhibitor -100.0 (no result: IMPase cell inh)
C[C@]12C[C@@](C)(C=C1/C=C/c1ccc(F)cc1)C(=O)C[C@H]2c1ccc(F)cc1	none (no result: LMNA splice mod, PNC inhibitor, IMPase cell inh)
CCOC(=O)c1c(C)[nH]c2ccc3c(c12)CN1CCc2cc(OC)ccc2[C@@H]1O3	none (no result: LMNA splice mod, PNC inhibitor)
Nc1ncnc2c1ncn2C1OC(CO)C(O)C1O (stereo not given)	LMNA splice mod inconclusive (no result: PNC inhibitor, IMPase cell inh)

Compound activity (PubChem)
